Test results from PubChem BioAssay AID623978 (Broad Institute, 2012).
Potency and affinity values are given separately. Results filed as inconclusive are left out. The source made the active and inactive calls.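 How the source made its calls: active means every replicate run active, each with half-maximal inhibition reached at or below twice the top valid dose; inconclusive means runs disagree, or fits are weak or poor; inactive means every run inactive, including upward signal shifts.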

What follows are molecules tested against Glycogen synthase kinase-3 alpha (Homo sapiens) (UniProt P49840) (assay: human GSK3 alpha kinase inhibition, dose response, selectivity assay for GSK3beta inhibitor project, biochemical, microfluidics, dry powder samples, set 2 (AID 623978)). Settings: GSK3a microfluidic mobility shift, percent conversion; series mostly up to 35 µM.
Chain of Glycogen synthase kinase-3 alpha (Homo sapiens) (P49840 whole entry, looked up): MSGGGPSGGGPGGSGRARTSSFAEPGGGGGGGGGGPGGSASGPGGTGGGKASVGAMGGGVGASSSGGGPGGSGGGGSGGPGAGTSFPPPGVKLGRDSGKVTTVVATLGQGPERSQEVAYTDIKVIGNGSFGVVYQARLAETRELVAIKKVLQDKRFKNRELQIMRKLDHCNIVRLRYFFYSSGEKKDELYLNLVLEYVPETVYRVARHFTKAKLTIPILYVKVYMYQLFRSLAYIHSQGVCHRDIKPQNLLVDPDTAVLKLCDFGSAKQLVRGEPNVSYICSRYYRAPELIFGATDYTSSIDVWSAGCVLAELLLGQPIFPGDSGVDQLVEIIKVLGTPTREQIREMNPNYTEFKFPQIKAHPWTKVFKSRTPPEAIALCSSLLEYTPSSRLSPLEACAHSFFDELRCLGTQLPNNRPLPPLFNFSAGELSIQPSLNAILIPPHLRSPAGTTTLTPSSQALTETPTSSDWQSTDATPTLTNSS

outcome, inactive:
O=C(Cc1cccc2ccccc12)Nc1cn(C2CCC2)cn1
Cc1ccc(S(=O)(=O)N2CCN(CC(=O)N/N=C/c3ccccn3)CC2)cc1
COc1cc(C(=O)N2CCN(c3ccccn3)CC2)cc(OC)c1OC
